The panel holds about 83,000 compounds, 20% with a hit somewhere; the sample as a whole holds those more often.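 Single-concentration screen, 48 h exposure, 96-well plates. Endpoint: percent growth. Below 10 = active.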 A number with no mark means an inactive call. Active and inactive are the calls of the source.
Tests used:
Assay in all cases: NCI-60 one-dose screen, 48 h (100 = growth as untreated, 0 = no growth, -100 = all killed)
Conditions in all cases: 10 µM unless noted
NCI-H23 lung = tested on: NCI-H23 lung
NCI-H226 lung = tested on: NCI-H226 lung
NCI-H322M lung = tested on: NCI-H322M lung
HOP-62 NSCLC = tested on: HOP-62 NSCLC
NCI-H460 lung = tested on: NCI-H460 lung
HOP-92 NSCLC = tested on: HOP-92 NSCLC
NCI-H522 lung = tested on: NCI-H522 lung
A549/ATCC NSCLC = tested on: A549/ATCC NSCLC
786-0 renal = tested on: 786-0 renal
COLO 205 colon = tested on: COLO 205 colon
DU-145 prostate = tested on: DU-145 prostate
K-562 leukemia = tested on: K-562 leukemia
MALME-3M melanoma = tested on: MALME-3M melanoma
MDA-MB-231 breast = tested on: MDA-MB-231 breast
RXF 393 renal = tested on: RXF 393 renal
SF-268 CNS = tested on: SF-268 CNS
SF-295 CNS = tested on: SF-295 CNS
SF-539 CNS = tested on: SF-539 CNS
UACC-257 melanoma = tested on: UACC-257 melanoma
M14 melanoma = tested on: M14 melanoma

SMILES | growth (NCI-H23 lung) | growth (NCI-H226 lung) | growth (NCI-H322M lung) | growth (HOP-62 NSCLC) | growth (NCI-H460 lung) | growth (HOP-92 NSCLC) | growth (NCI-H522 lung) | growth (A549/ATCC NSCLC) | growth (786-0 renal) | growth (COLO 205 colon) | growth (DU-145 prostate) | growth (K-562 leukemia) | growth (MALME-3M melanoma) | growth (MDA-MB-231 breast) | growth (RXF 393 renal) | growth (SF-268 CNS) | growth (SF-295 CNS) | growth (SF-539 CNS) | growth (UACC-257 melanoma) | growth (M14 melanoma)
Cc1ccc(-c2csc(NC(=O)N3CCN(c4cc5c(cc4F)c(=O)c(C(=O)O)cn5C4CC4)CC3)n2)cc1 | 4.84% (active) | 14.5% | 9.12% (active) | 12.6% | 19.6% | -12.6% (active) | -5.07% (active) | 11.1% | 28.9% | 11.9% | 16.3% | 17.1% | -3.8% (active) | 17.5% | 26.6% | 24.3% | 4.88% (active) | 26.7% | -4.73% (active) | 20%
CC(CN)[C@@H]1CC[C@]2(CO)CC[C@]3(C)[C@H](CC[C@@H]4[C@@]5(C)CCC(N)C(C)(C)[C@@H]5CC[C@]43C)[C@@H]12 (stereo not given in full) | -29.1% (active) | 85.2% | 48.8% | -48.1% (active) | -80% (active) | 70.9% | -50.4% (active) | -89.3% (active) | -63.1% (active) | 32.8% | -87.9% (active) | -55.8% (active) | 74.2% | -68.5% (active) | 53.1% | -60.9% (active) | 56.9% | 42.2% | 78.1% | 11.8%
Cc1cccc(NC(=O)CSc2nc3ccc([N+](=O)[O-])cc3[nH]2)c1 | 69.7% | 71% | 97.2% | 115% | 84.7% | 21% | 61% | 82.7% | 84.8% | 90.1% | 85% | 66.5% | 62.2% | 97.3% | 89% | 87.8% | 62.7% | 87.1% | 70.9% | 79.9%
O=C(N/N=C/c1ccc(O)cc1O)c1ccc(Nc2ccnc(C(F)(F)F)c2)cc1 | 52.4% | 16.8% | -3.47% (active) | 31.1% | 24.6% | 40.9% | 44.2% | 80.6% | 33.7% | 9.64% (active) | 53.5% | 74.9% | 46.6% | 46.1% | 95.3% | 41.1% | 47.8% | 27.6% | 44.6% | 36.1%
CCN(C(=O)N1CCN(c2cc3c(cc2F)c(=O)c(C(=O)O)cn3C2CC2)CC1)c1nc(-c2ccc(C)cc2)cs1 | 6.95% (active) | 3.21% (active) | 10.3% | 5.92% (active) | 8.41% (active) | -12% (active) | 3.2% (active) | 16.1% | 15.6% | -21.2% (active) | 23.6% | 16% | 14.7% | 6.79% (active) | 21.8% | 21% | -3.48% (active) | 20.2% | 14.6% | 19.6%
COc1cc(/C=N/Nc2ccccc2F)cc(OC)c1OC | 101% | 95.6% | 91.3% | 94.4% | 101% | 99.1% | 68.7% | 95.5% | 90.4% | 109% | 106% | 48.5% | 99% | 81.5% | 123% | 83.2% | 98.1% | 99.3% | 116% | 96.5%
CN1CCN(CCOc2ccc(-c3cnc4c(-c5ccc(C(F)(F)F)cc5)cnn4c3)cc2)CC1 | 48.5% | 87.8% | 64.3% | 37.5% | -50.3% (active) | 40.4% | 44.4% | -41.1% (active) | -57.3% (active) | -55.7% (active) | 40.7% | -36% (active) | 50.4% | 31.6% | 32.4% | 48.7% | 64.4% | 67.6% | 8.47% (active) | -64.2% (active)
COc1ccc(C2=CN3CC=CCC3CC2=O)cc1 (stereo not given) | 106% | 99.9% | 113% | 87.8% | 108% | 92.1% | 66.9% | 75% | 101% | 113% | 100% | 105% | 116% | 98.3% | 100% | 101% | 104% | 104% | 71.6% | 99.5%
COc1ccc(C(C)=O)cc1S(N)(=O)=O | 98.2% | 101% | 97.1% | 112% | 104% | 92% | 75.6% | 88% | 89.4% | 115% | 106% | 104% | 99.3% | 103% | 102% | 101% | 94.6% | 104% | 91.9% | 95%
CCCCCCCC/C=C\CCCCCCCCOc1ccc(CC(=O)NCC[N+](C)(C)C)cc1 | 67.2% | 70% | 85.6% | 24.3% | 29.9% | 62.3% | 50.7% | 74.1% | 59.6% | -69.1% (active) | 75.6% | 55.1% | 70.2% | 67.4% | -21.8% (active) | 68.6% | 77.8% | 66.8% | 79.7% | 63.7%
CC(C)(CO)N(CCO)CCO | 97.3% | 94% | 95.4% | 110% | 110% | 78.9% | 95.9% | 114% | 102% | 123% | 118% | 101% | 105% | 104% | 104% | 104% | 108% | 97.4% | 116% | 108%
COc1cc(/C=C\c2cc(/C=C\c3ccc(O)c(OC)c3)n(C(=O)CNc3ccc(Cl)cc3)n2)ccc1O | 24% | 51.2% | 39.2% | 23.3% | 6.98% (active) | 66.9% | 2.11% (active) | 19.5% | 15.7% | 90.4% | 27.7% | 6.99% (active) | 34.2% | 43% | 3.29% (active) | 25.5% | 72.8% | 8.34% (active) | 70.2% | 4.29% (active)
COc1ccc(Nc2ncc(C(N)=O)c(NCCCNC(=O)C3CCC3)n2)cc1 | 76.9% | 62.7% | 79% | 35.9% | 68.6% | 60.6% | 77.1% | 83.1% | 74.1% | 3.6% (active) | 77.3% | 39.5% | 95.2% | 26.5% | 17% | 80.9% | 75.7% | 14.3% | 112% | 67.7%
COc1ccc(-c2ccc(-c3ccc(C(=N)N)cn3)s2)cc1 | 98.8% | 84.5% | 91.9% | 90% | -22.6% (active) | 80% | 82.4% | 63.6% | 99.7% | 62.4% | 64.2% | 0.33% (active) | 102% | 87.7% | 97.8% | 99% | 104% | 94.3% | 102% | 101%
COc1cc(Nc2c3ccc(Cl)cc3nc3ccc(OC)cc23)c2ncccc2c1 | 50% | 62.1% | 47.9% | 50.1% | 21% | -0.879% (active) | 49.7% | 34.3% | 60.4% | 59.6% | 39.4% | 53.2% | 32.1% | 34% | 45.5% | 43.3% | 46.2% | 45% | 59.6% | 49.5%
